# High-throughput results deposited in PubChem BioAssay by National Center for Advancing Translational Sciences (NCATS).
# Only some compounds are listed: those with a hit (about 19% of all), similar ones and a draw of the others.
# HT1080NT lethal = kills 2HG-producing HT-1080-NT fibrosarcoma cells. HT-1080-NT fibrosarcoma viability, CellTiter-Glo ATP luminescence, 48 h. Potency, µM (series often up to 46.1 µM), inactives show at the top dose activity, negative = less viability, hits mostly cytotoxic. 360,000 compounds, 1.6% hits. AID 686970;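 further: NT is the 2HG producing partner of a matched IDH1 knockdown line; potency means the concentration at half of the fitted maximal effect; 0% = DMSO-treated cells and -100% = media-only wells without cells; nearly all actives have a fitted effect of over 55% in size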
#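 Luminescent CellTiter-Glo readout after 48 hours of compound exposure at 37 degrees C defined viability of HT-1080-NT cells. Activity was normalized to DMSO wells and cell-free media wells; concentration-response curves were fitted and assigned curve classes.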
# IL-1B inflam inh = blocks inflammasome-driven IL-1 beta release; THP-1 LPS/ATP IL-1B secretion, AlphaLISA, 16 h; active compounds read low; AID 743279; activity change, % at 57.5 µM; 360,000 compounds, 4.7% hits; in the data active means activity change below about -50%; inconclusive means mostly about -30% to -49%
#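 THP-1 cells pretreated 1 hr with compounds (up to 57.5 uM final), then stimulated with LPS (250 ng/mL final) plus ATP (1.25 mM final); secreted IL-1B measured by AlphaLISA after 16 hr, decreased signal indicating inhibition.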
# HT1080 IDH1KD tx = HT-1080 IDH1 knockdown cell toxicity (counter line); HT-1080 IDH1 knockdown viability, ATP luminescence, 48 h; Potency, µM (titrated, usually from 46.1 µM), for the others: top-dose activity, negative = toxicity, actives largely listed as cytotoxic; 360,000 compounds, 2% hits; AID 686971;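 further: potency means the concentration at half of the fitted maximal effect; 0% = DMSO wells and -100% = cell-free medium wells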
#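 CellTiter-Glo luminescence after 48 h compound exposure at 37 degrees C of IDH1-knockdown HT-1080 cells in 5% FBS RPMI. %Activity scaled between DMSO wells and cell-free media wells, with curves fitted and assigned curve classes.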
# TDP1 cell noCPT = qHTS for Inhibitors of human tyrosyl-DNA phosphodiesterase 1 (TDP1): qHTS in cells in absence of CPT. 420,000 compounds, 15% hits. Potency, µM (series often up to 46.2 µM), inactives show at the top dose activity change, negative = growth inhibition, usual class: inhibitors. DT40 Tdp1-/- hTDP1 cells, no CPT, ATP luminescence, 48 h. AID 686978, 2013; further: potency means the concentration at half of the fitted maximal effect; nearly all actives have a fitted effect of over 55% in size
#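 Growth kinetics read by CellTiter-Glo luminescence after ≥48 hr at 37 °C. Cells: DT40 Tdp1-/- stably carrying human TDP1, 400 per well, compound exposure in the absence of CPT (DMSO vehicle).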
# TDP1 cell CPT = DT40-hTDP1 cell growth loss with CPT. chicken DT40 Tdp1-/-;hTDP1 cells + 20 nM CPT, ATP luminescence, 48 h. Potency, µM (top dose mostly 46.2 µM), without a hit: top-dose activity change, negative = growth inhibition, most hits filed as inhibitors. 420,000 compounds, 12% hits. AID 686979; further: potency means the concentration at half of the fitted maximal effect; nearly all actives have a fitted effect of over 55% in size
#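 Chicken DT40 Tdp1-/- cells complemented with human TDP1, 400 cells/well, exposed to compounds plus 20 nM camptothecin for at least 48 h at 37 C; viability read as ATP content by CellTiter-Glo luminescence.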
# * = called active by the depositor; ? = inconclusive; . = no result shown; [ ] = remark or other dose. Unless noted, the call rests on the fitted dose curve; in most records, active means well fitted curve in the direction sought with a large enough effect; inconclusive means small, poorly fitted or top-dose-only effect, or another doubt; inactive means no such curve, though single readings can be large; an effect the other way counts as inactive or inconclusive. Unless noted, on the % scale 0 is the no-effect control and ±100 the full control effect.
SMILES,HT1080NT lethal,IL-1B inflam inh,HT1080 IDH1KD tx,TDP1 cell noCPT,TDP1 cell CPT
Cc1cccc(CCNC(=O)c2c[nH]c3ccc(S(=O)(=O)Nc4ccccc4F)cc3c2=O)c1,.,.,.,?,11.6µM*
CC(=O)C1=C(C)NC(=O)NC1c1ccc(Cl)cc1 (configuration not stated),8.7%,25.6,10.4%,18.2%,27.0%
CCOC(=O)c1ccc(NC(=O)CC2Nc3cccc4cccc(c34)NC2=O)cc1 (configuration not stated),.,.,.,2.59µM*,2.59µM*
Cc1ccc(CCNC(=O)c2nn(C)c3c2CS(=O)(=O)c2ccccc2-3)cc1,13.6%,-0.3,7.9%,?,?
CC1CCN(S(=O)(=O)c2cccc(-c3cn4cc(Cl)ccc4n3)c2)CC1,1.1%,3.9,-0.9%,23.1µM*,?
COc1ccc2c(c1)C(=NNC(=O)c1ccccn1)c1cc(OC)ccc1-2,20.0%,-8.1,0.9%,2.59µM*,4.61µM*
COc1cc2c(cc1OC)CN(C(=O)c1oc3ccccc3c1C)CC2,-29.1%,-10.7,-23.9%,23.1µM*,20.6µM*
C#CCOCCOCCOCCNc1nc(N2CCN(C(=O)[C@H](CCCN=C(N)N)n3cc(C(N)[C@@H](C)CC)nn3)CC2)nc(N2CCN(C(=O)[C@H](CCCCN)n3cc([C@@H](N)CC(N)=O)nn3)CC2)n1 (some centres not stated),-2.3%,11.5,-1.5%,-10.9%,-1.9%
CC(NC(=O)c1ccco1)c1nnc2n1CCN(Cc1ccc(N3CCCC3)cc1)CC2 (configuration not stated),.,.,.,-17.9%,-4.2%[9.04 µM]
Cc1ccc(NC(=O)CSc2nc3ccc(NC(=O)c4cccs4)cc3s2)cc1,.,.,.,?,-25.9%
O=C(NCc1ccccn1)c1ccc(Cn2c(=S)[nH]c3ccc(Br)cc3c2=O)cc1,-1.8%,12.3,7.1%,6.51µM*,?
Cc1ccc(NC(=O)CN(C)C(=O)c2cccc(S(=O)(=O)N3CCc4ccccc43)c2)cc1,-24.6%,-25.3,-23.6%,16.4µM*,20.6µM*
S=C(Nc1ccc(Nc2ccccc2)cc1)Nc1ccccn1,?,?,16.4µM*,6.51µM*,6.51µM*
CS(=O)(=O)c1ccc(Cl)c(NC(=O)CN2CCN(S(=O)(=O)/C=C/c3ccccc3)CC2)c1,-5.7%,-17.0,-5.0%,3.26µM*,?
O=C(O)CSc1c2c(nc3cc(C(=O)N4CCCC4)ccc13)CCCC2,0.3%,-11.4,-3.2%,-3.0%,7.0%
COCCCn1c(C2CCCCC2)nc2oc3cc(OC)ccc3c(=O)c2c1=O,9.3%,3.8,14.9%,20.6µM*,?
CCC1CN(CCNC(=O)c2ccc3c(c2)OCCO3)Cc2cc(OC)ccc2O1 (configuration not stated),.,.,.,-25.2%,9.5%[9.04 µM]
COc1ccc(NC(=S)Nc2ccccc2)cn1,?,-10.8,?,7.8%,11.4%
COC(C[C@H]1O[C@@H]1C(=O)COCc1ccccc1)OC,-2.1%,25.4,-10.7%,4.61µM*,4.11µM*
COc1ccc([C@@]23Oc4cc(OC)cc(OC)c4[C@]2(O)[C@H](O)[C@H](C(=O)N(C)C)[C@H]3c2ccccc2)cc1,?,-2.6,0.164µM*,0.0092µM*,0.0073µM*
CN(C)C(=O)c1cnc(Sc2ncc(C(F)(F)F)cc2Cl)n1C,0.6%,35.3,9.1%,8.2µM*,8.2µM*
O=C1CN(C(=O)NCC(=O)N2CCCC2)c2ccccc2N1,10.1%,-0.6,0.0%,-25.7%,7.7%
COc1ccc(/C=N/OCC(=O)Nc2nc3ccccc3s2)cc1OC,-1.0%,-50.3*,-14.2%,?,?
CCN1C(=O)[C@@H]2[C@@H]3CN(S(=O)(=O)c4ccc(C)cc4)[C@@H](c4ccccc4Cl)[C@@H]3C(=O)C[C@@H]2C1=O,0.9%,0.0,9.0%,?,?
COC(=O)c1ccccc1NC(=S)N(Cc1ccc2c(c1)OCO2)Cc1cc2cc(OC)ccc2[nH]c1=O,1.3%,0.0,-2.5%,16.4µM*,9.2µM*
SMILES,HT1080NT lethal,IL-1B inflam inh,HT1080 IDH1KD tx,TDP1 cell noCPT,TDP1 cell CPT
COc1ccc(NC(=S)N2CCC(c3ccc(C)cc3)C2)cc1 (configuration not stated),3.8%,-16.7,2.3%,?,?
Cn1cccc1C(=O)N1CCC2(CC1)CCN(c1cccc(-c3ccccc3)c1)CC2,.,.,.,?,16.4µM*
CN(CCOc1ccccc1)C(=O)C1CCN(C(=O)c2ccc(F)cc2)CC1,-0.6%,10.2,-4.5%,?,?
COc1ccc2c(c1)Cc1sc(NC(=O)c3ccccc3C)nc1-2,.,.,.,?,-26.6%
O=C(Nc1ccccc1)Nc1nnc(SCc2ccc(Cl)cc2)s1,-0.7%,25.0,0.9%,-21.9%,?
O=C(N/N=C/c1cc([N+](=O)[O-])ccc1O)c1cccc(N2CCCC2=O)c1,?,161.9,?,10.3µM*,14.6µM*
CCOC(=O)[C@@H]1[C@H]2COc3cc(OC)ccc3[C@H]2N2C(=O)N(c3cccc(F)c3)C(=O)[C@]12C,11.5%,-4.3,0.7%,?,?
CCOC(=O)c1c(NC(=O)c2ccoc2C)sc(C)c1C,20.7%,0.1,11.7%,20.6µM*,-8.6%
COc1ccc(-c2ccc(CN3C(C(C)C)C(=O)N(Cc4cn(Cc5ccco5)nn4)CCS3(=O)=O)cc2)cc1OC (configuration not stated),-2.5%,12.0,-2.7%,?,?
CCOC(=O)c1ccc(NC(=O)NCc2ccccc2OC)cc1,-9.4%,-1.1,-15.4%,-26.5%,3.7%
CCOc1ccc2[nH]cc(S(=O)(=O)c3ccc(F)cc3)c(=O)c2c1,9.6%,29.6,1.4%,9.2µM*,9.2µM*
COc1ccc2oc(-c3ccc(C)c(NC(=O)CSc4ccc(Cl)cc4)c3)nc2c1,-12.4%[9.24 µM],-7.6,-9.3%,?,-32.9%
COc1cccc(-c2cc(C(=O)Nc3cc(OC)c(OC)c(OC)c3)no2)c1,?,-26.5,?,9.2µM*,11.6µM*
CCOC(=O)c1ccc(S(=O)(=O)N2CC(=O)Nc3ccccc32)cc1,-20.9%,17.2,-20.2%,18.4µM*,18.4µM*
Cc1cc(C)n(-c2nc(SCCN3CCOCC3)c3c4c(sc3n2)CCCC4)n1,-6.0%,23.1,-20.3%,20.6µM*,-31.9%
Cc1ccc2c(c1)c1c(n2CC(O)Cn2c(C)nc3ccccc32)C(=O)CCC1 (configuration not stated),18.5%,-1.6,8.5%,18.4µM*,25.9µM*
Cc1ccc(C)c(N2CCN(CCCNC(=O)Cn3c(=O)c4cccn4c4cccnc43)CC2)c1,-21.3%,?,-15.7%,?,20.6µM*
Cc1cccc(NS(=O)(=O)c2cccc(C(=O)NCC(c3ccco3)N3CCCCC3)c2)c1 (configuration not stated),-5.9%,-59.2*,0.5%,23.1µM*,20.6µM*
O=S(=O)(Nc1cccc(S(=O)(=O)N2CCOCC2)c1)c1cccs1,12.2%,9.1,7.3%,-2.2%,4.6%
O=C(NCc1ccc(F)cc1)c1ccc2c(O)c(S(=O)(=O)c3ccccc3)c(=O)[nH]c2c1,.,.,.,0.8%,15.7%
CN1CCN(c2ncc3ncc(=O)n(C[C@H]4CCCO4)c3n2)CC1,.,.,.,-11.4%,-22.0%
COc1ccc(Cn2c(-c3ccc(C)cc3)c[n+]3ccccc23)cc1,4.11µM*,0.0,1.16µM*,0.92µM*,1.03µM*
